The list is not random: actives were taken first. Their share in the collection is about 21%.
Pf growth 48h = inhibits P. falciparum growth in the first generation, 48 h | P. falciparum luciferase growth in erythrocytes, 48 h | 310,000 tested, 5.9% active | Potency, µM (doses to about 28.7 µM), inactives show top-dose activity change, negative = inhibition, usual class: inhibitors; note: potency is the fitted concentration of half-maximal effect; % is set by controls: 0 for no effect and ±100 for the full control effect
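Here the parasites carry a stable luciferase gene and grow inside erythrocytes in Albumax-based RPMI medium with compound for one erythrocytic cycle. Activity is scored as loss of luminescent signal.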
HCV inh = blocks hepatitis C virus. Huh7.5.1 HCVcc-Cre infection, luciferase reporter, 44 h. Potency, µM (top dose mostly 41.8 µM), for the others: top-dose activity change, negative = inhibition, most hits filed as inhibitors. AID 651820. 340,000 tested, 3.4% active; note: potency is the fitted concentration of half-maximal effect; % is set by controls: 0 for no effect and ±100 for the full control effect
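Antiviral activity was scored by luciferase reporter output from cells infected with HCVcc-Cre (~0.5 moi) in presence of compound, 44 h infection period, cells seeded 1,000/well 4 h prior.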
Pf growth 96h = inhibits malaria parasite growth, 96 h; 320,000 tested, 6.9% active; P. falciparum luciferase reporter growth, 96 h; Potency, µM (highest dose often 28.7 µM), inactives show at the top dose activity change, negative = inhibition, usual class: inhibitors; note: potency is the fitted concentration of half-maximal effect; % is set by controls: 0 for no effect and ±100 for the full control effect
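Compounds incubated with erythrocytes infected by luciferase-expressing P. falciparum (2% hematocrit, 0.05% parasitemia final) for 96 hours, 37 C in 5% CO2. Growth inhibition scored as decreased luciferase luminescence.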
CHX counter = counter-screen for Shiga toxin inhibitors: cycloheximide protein synthesis inhibition; cell reporter, cycloheximide protein synthesis inhibition counterscreen; max response, %; 300,000 tested, 12% active; in the data active = max response mostly above about 13%, no sharp cut-off; inactive = mostly below about 14%; note: read at 38.3 µM for the half of the compounds with a filed dose; 0% is about no effect
Shiga inhibitor = blocks Shiga toxin action in Vero cells | Vero cells, Shiga toxin protein synthesis inhibition reporter | inhibition, % at 38.7 µM | 290,000 tested, 9.2% active; in the data active = inhibition mostly above about 28%, no sharp cut-off; inactive = mostly below about 43%; note: 0% is about no effect
AMA1 RON2 block = AMA1-RON2 (P. falciparum) interaction inhibition | Potency, µM (titrated, usually from 58.2 µM), inactives show at the top dose activity change, negative = inhibition, actives largely listed as inhibitors | 360,000 tested, 0.2% active | AlphaScreen AMA1-biotinylated RON2 peptide binding;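 note: potency is the fitted concentration of half-maximal effect; 0% = vehicle wells and -100% = peptide control; nearly all actives have a fitted effect of over 45% in size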
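AMA1 (3D7) with his tag at 25 nM final met compounds first, then biotinylated RON2 peptide at 25 nM; detection used donor plus acceptor beads, 10 µg/mL apiece, read by AlphaScreen after 30 min at room temperature.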
* = called active by the depositor; u = inconclusive; x = not tested or not shown; [ ] = another dose, or the depositor's remark. Unless noted, calls come from the whole dose curve; as a rule, active = well fitted curve in the direction sought with a large enough effect; inconclusive = small, poorly fitted or top-dose-only effect, or another doubt; inactive = no such curve, though single readings can be large; an effect the other way counts as inactive or inconclusive.

SMILES	Pf growth 48h	HCV inh	Pf growth 96h	CHX counter	Shiga inhibitor	AMA1 RON2 block
CN(C)CCN(C(=O)C1=COCCO1)c1nc2ccc(F)cc2s1	x	2.3%	x	x	x	-14.7%
O=C(Oc1c(Cl)cc(Cl)c2ccccc12)N1CCCCC1	x	u	11.7µM*	13.8	34.5	4.9%
Cc1ccc(NC(=O)CN(C)S(=O)(=O)c2cccs2)cc1F	82.4%	-26.5%	44.3%	37.6*	75.2*	-0.4%
Cc1ccc(S(=O)(=O)N2CCCCC2)cc1NC(=O)COC(=O)c1cccc(O)c1	x	x	x	x	x	-5.0%
COC(=O)CCCC1=CC2=CC(=O)C(C)(OC(=O)c3cccs3)C(=O)C2=CN1C1CCCC1 (stereo unspecified)	u	4.1%	u	3.1	11.0	-8.6%
CCOC(CNC(=O)CN1C(=O)COc2ccc(S(=O)(=O)N3CCCC3)cc21)OCC	11.6%	14.7%	u	-2.4	20.2	-1.2%
COc1ccc(-c2csc(N(C)C(=O)c3cccs3)n2)cc1	86.8%	-11.0%	-1.3%	22.5*	32.5*	2.1%
CCOC(=O)/C(N=Nc1ccc2c(c1)OCO2)=C(\C)O	400.3%	-1.7%	224.2%	50.8*	91.7*	-22.0%
O=C(C[N+]12CCC(CC1)C(CO)C2)c1ccc(Br)cc1 (stereo unspecified)	-14.1%	3.8%	-25.1%	7.3*	26.8	-4.7%
CCOC(=O)/C(=C/C=C1\Sc2cc(C)c(C)cc2N1CC)C(C)=O	u	11.2µM*	0.8%	-0.2	-18.6	0.8%
COc1cc(C(C)=O)ccc1Oc1ccc(S(=O)(=O)N2CCOCC2)cn1	-17.0%	u	-26.6%	x	x	-6.1%
CC1(C(=O)NS(=O)(=O)c2cccc(OC(F)F)c2)CCN1C(=O)c1ccco1 (stereo unspecified)	x	x	x	x	x	6.4%
Cc1cn(-c2cc(NC(=O)c3ccc(C)c(NC(=O)c4cccc(-c5cn[nH]c(=O)c5)c4)c3)cc(C(F)(F)F)c2)cn1	u	u	u	-1.2	-4.0	-19.2%
O=C(CN1CCCCC1)NNc1nc(-c2ccccc2)c2cc(Br)ccc2n1	0.0%	17.5%	u	-3.1	-2.9	86.2%
O=c1oc2cc(O)ccc2cc1-c1nc2ccccc2o1	x	x	x	x	x	15.7%
CC(C)C(=O)NCCc1nc2ccccc2n1C	21.2%	2.5%	x	-2.3	-13.4	-10.0%
COC(=O)c1sccc1S(=O)(=O)Nc1ccc(N2CCCCC2)cc1	u	-24.2%	u	7.7	-7.3	14.1µM*
COC(=O)c1nc2nc(-c3cccs3)cc(C(F)(F)F)n2n1	11.7%	8.4%	-13.3%	-1.0	1.3	-28.0%
O=C1NC(=O)C(=Cc2ccc(Sc3ccccc3)o2)C(=O)N1	16.1%	0.7%	31.9%	20.1*	34.4	-19.1%
COc1ccc(NC(C)=O)cc1S(=O)(=O)Nc1ccc(OCc2ccccc2)cc1	-7.1%	-27.4%	14.6%	15.5	5.5	-6.1%
COC(=O)c1cn(NC(=O)c2ccc([N+](=O)[O-])cc2Cl)c(=O)c2ccccc12	-10.0%	-2.1%	-15.4%	9.4	-6.5	-7.5%
O=[N+]([O-])c1ccccc1N/N=C1\CC2CC=CC12 (stereo unspecified)	55.8%	-0.9%	31.3%	30.7*	108.3*	20µM*
O=C(O)[C@H](Cc1ccccc1)NC(=O)N1CCN(c2cccc(C(F)(F)F)c2)CC1	-3.1%	27.1%	4.2%	3.6	-4.7	10.3%
O=C(Nc1cc2c3c(c1)CC(=O)N3CCC2)c1ccc(Cl)cc1	-0.6%	u	-5.5%	x	x	-11.7%
CCOc1ccc(S(=O)(=O)N2CCCC(C(=O)N3CCCC3)C2)cc1 (stereo unspecified)	-4.5%	21.7%	98.8%	-0.8	-3.3	-3.6%
SMILES	Pf growth 48h	HCV inh	Pf growth 96h	CHX counter	Shiga inhibitor	AMA1 RON2 block
O=S(=O)(O)c1c(NS(=O)(=O)c2ccccc2)ccc2ccccc12	x	x	x	3.6	10.5	x
Cc1ccc(N2CCN(C(=O)c3cc(-c4ccc(F)cc4)[nH]c3C)CC2C)cc1 (stereo unspecified)	u	11.2µM*	u	-3.0	19.8	-18.2%
c1ccc2c(c1)CCN(c1nc3cc4c(cc3s1)OCO4)C2	31.7%	u	0.0%	39.9*	97.0*	u
CCn1c(=O)n(CC)c2cc(N3CCCC3)c(NC(=O)c3ccc(C)c([N+](=O)[O-])c3)cc21	-25.3%	7.94µM*	2.9%	-5.5	24.2	11.1%
COc1ccc(-c2cc(=O)c3cc(C)ccc3[nH]2)cc1	24.0%	10.5%[8.37 µM]	u	35.4*	53.1*	-5.6%
COc1cc(C(O)P(=O)(OC2CCCCC2)c2ccc(N(C)C)cc2)cc(OC)c1OC (stereo unspecified)	u	19.6%	13.1µM*	-1.3	-9.9	3.3%
CCCc1ccc(C(=O)NNc2ccccc2F)cc1	66.5%	4.4%	46.6%	20.4*	77.3*	-9.4%
CC(Cn1cncn1)C(=O)N1CCN(S(=O)(=O)c2ccc(Cl)cc2)CC1 (stereo unspecified)	-0.6%	21.6%	-18.5%	-3.8	-7.5	4.2%
CS(=O)(=O)N1CCN(c2ccc(NC(=O)c3cc4ccccc4o3)cc2)CC1	64.0%	8.4%	88.5%	18.8*	21.2	-5.2%
O=C(Nc1ccc(N2CCCC2)cc1)C(Cl)c1ccccc1 (stereo unspecified)	u	u	67.2%	31.7*	70.4*	u
CCc1ccc(NC(=O)CSc2nc(N)c(NC(=O)c3ccc(F)c(F)c3)c(=O)[nH]2)cc1	-29.1%	9.5%	-6.5%	17.0*	24.9*	-6.4%
COc1ccc(NC(=O)c2c(-c3ccccc3)noc2C)c(OC)c1	x	-28.3%	u	-4.4	-15.5	-0.8%
O=C(c1ccc(Br)o1)N1CC=C(c2ccccc2)CC1	x	-6.1%	x	x	x	u
CCOC(=O)C1CCN(C(=O)CN(c2ccc(OC)cc2)S(=O)(=O)c2c(C)nn(C)c2C)CC1	x	21.5%	7.38µM*	-3.9	-14.8	10.3%
COc1ccc([N+](=O)[O-])cc1NC(=O)C(C)N(C)Cc1cccc(OC)c1OC (stereo unspecified)	-18.0%	35.5µM*	u	-2.7	-8.1	-13.1%
Cc1ccc(C)c(S(=O)(=O)N2CCN(C(=O)[C@@H](NC(=O)c3ccc(F)cc3)C(C)C)CC2)c1	9.28µM*	u	u	x	x	-0.5%
COc1ccc(NC(=O)CN2CCCC2)cc1	-16.8%	3.2%	-4.9%	12.6	x	2.2%
O=C(CNC(=O)c1ccco1)Nc1cc(Cl)ccc1N1CCOCC1	u	12.8%	x	-3.4	-11.1	-16.6%
Cc1ccc(S(=O)(=O)NCCCCCC(=O)N(C)C)cc1	-11.4%	15.4%	10.4µM*	6.7	-4.7	-4.8%
Cc1c(C(=O)N/N=C/c2cccc(O)c2)nnn1-c1nonc1N	u	-20.1%	13.1µM*	12.4	1.3	-3.3%
CCN(C(=O)CN1CCOCC1)C1(C)C(=O)c2ccccc2C1=O	9.5%	11.0%	-5.6%	0.2	14.5	-6.3%
COc1cc2c(cc1OC)-c1c(OC)c(OC)cc3c1[C@H](C2)N(C)CC3	u	-26.3%	3.7µM*	-4.6	-16.0	-6.4%
CN(CC(=O)Nc1ccc(Cl)cc1)C(=O)Cc1c(F)cccc1Cl	-17.3%	-25.7%	11.7µM*	-3.7	-6.5	-2.9%
